High-throughput results as filed in PubChem.
GPR151 activ – activates the human receptor GPR151; activation, % at 11.2 µM; AID 1508602; hit rate 1% among 650,000; PathHunter beta-arrestin GPR151 cells, luminescence; in the data active = activation above about 4.9%;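 note: 0% = median of compound wells and 100% = cells with positive control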
FBW7 act – activators of human E3 ligase FBW7. Q969H0. AlphaScreen FBW7–phospho-cyclin E peptide binding, activator screen. normalized activity (activation), % at 26.1 µM. hit rate 0.13% among 650,000; in the data active = normalized activity above about 1.9%;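 note: purified mutant Fbw7 with reduced substrate affinity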
MITF primary – inhibitors of human MITF; O75030; AlphaScreen MITF homodimerization, bead proximity signal; inhibition, % at 2.6 µM; hit rate 0.91% among 650,000; in the data active = inhibition above about 50%;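 note: 0% = vehicle wells with protein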
TEAD-YAP inh – TEAD-YAP interaction inhibition | HEK-TIYL cells, TEAD-Gal4/YAP UAS-luciferase luminescence | inhibition, % at 9.12 µM | hit rate 1.4% among 640,000 | AID 1259422; in the data active = inhibition above about 32%;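 note: 0% = median of test compound wells and 100% = reference inhibitor wells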
GPR151 confirm – human GPR151 activation, confirmation screen; GPR151 PathHunter beta-arrestin cells, luminescence, 90 min; % of EA-reagent control over plate median; 6,700 tested, under 10 active; AID 1508609; shares compounds with GPR151 activ; activation, % at 11.2 µM;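 active = mean percent activation across replicates above the confirmation screen cutoff of 4.91%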
GPR119 counter – GPR119 activation, counter-screen for GPR151 activators; hit rate 0.3% among 6,700; activation, % at 11.2 µM; AID 1508611; GPR119 PathHunter beta-arrestin cells, luminescence, 90 min; 0 = compound-well median, 100 = enzyme-acceptor control; shares compounds with GPR151 activ;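 active = mean percent activation in the counterscreen above 29.09%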;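 note: counterscreen on off-target GPR119 to flag nonselective hits from the GPR151 activator screen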
Target sequence (Q8TDV5 whole entry, looked up): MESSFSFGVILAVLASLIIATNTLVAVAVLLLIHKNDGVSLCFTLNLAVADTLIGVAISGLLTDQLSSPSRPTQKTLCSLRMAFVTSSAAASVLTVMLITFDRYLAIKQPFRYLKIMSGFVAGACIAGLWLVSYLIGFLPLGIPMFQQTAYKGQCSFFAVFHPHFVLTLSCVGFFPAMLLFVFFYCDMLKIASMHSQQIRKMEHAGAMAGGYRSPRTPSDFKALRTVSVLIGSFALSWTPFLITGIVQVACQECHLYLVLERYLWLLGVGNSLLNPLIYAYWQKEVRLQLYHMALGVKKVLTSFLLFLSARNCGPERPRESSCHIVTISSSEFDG
The depositor's hits bear a star; . = no result shown. Sampled rows, rich in hits. Any-hit rate of the full collection: about 3.5%.

SMILES	GPR151 activ	FBW7 act	MITF primary	TEAD-YAP inh	GPR151 confirm	GPR119 counter
CCOc1cc(C(=O)Nc2sccc2C(=O)N2CCOCC2)cc(OCC)c1OCC	0.6	1.0	3.2	19.9	.	.
N#CCCN(Cc1cccnc1)C(=S)NC(=O)c1cccs1	5.6*	0.5	6.0	15.1	-1.5	-3.4
O=C(NN1C(=O)c2ccccc2C1=O)c1cc(O)cc(O)c1	-1.1	0.5	8.7	5.4	.	.
C=CCn1c(SC(C)C)nc2c1c(=O)n(C)c(=O)n2C	8.6*	-0.3	3.1	-1.2	-0.1	3.5
CCOC(=O)C1=C(C)N=c2s/c(=C\c3ccc(-c4ccc(C(=O)O)cc4)o3)c(=O)n2C1c1ccc(N(C)C)cc1 (stereo not drawn)	3.2	-0.2	-2.8	-4.0	.	.
O=C(CSc1nnc(CNC(=O)c2ccccc2)o1)NCc1ccco1	7.8*	0.1	7.7	1.6	0.8	4.0
CCn1c2ccccc2n2c(=O)n(CC(=O)Nc3ccc4c(c3)OCO4)nc12	5.7*	1.0	8.9	14.3	1.0	1.6
CC(=O)Nc1ccc(S(=O)(=O)NC(CC(=O)O)c2cccc([N+](=O)[O-])c2)cc1 (stereo not drawn)	0.2	0.4	8.3	1.5	.	.
CC(CN(C)C)CN1c2ccccc2Sc2ccccc21 (stereo not drawn)	1.0	-0.1	5.2	8.0	.	.
COc1nc2ccc(Br)cc2cc1[C@@H](c1ccccc1)[C@@](O)(CCN(C)C)c1cccc2ccccc12	7.5*	.	.	.	0.5	1.7
CC(C)(C)c1ccc(C(=O)Nc2ncc(Cc3ccc(F)cc3)s2)cc1	1.9	0.0	-2.5	6.9	.	.
CC(=O)Nc1cccc(NC(=O)CSc2nnc3c(n2)[nH]c2ccc(F)cc23)c1	-0.8	0.2	9.2	-6.7	.	.
O=C(NCC(c1ccc2c(c1)OCO2)N1CCN(c2ccccc2F)CC1)c1cnccn1 (stereo not drawn)	5.5*	0.2	15.5	-23.2	0.8	5.8
CC1(C)CC(=O)C2=C(C1)NC(SCC(=O)NCc1ccccc1)=C(C#N)C2c1ccco1 (stereo not drawn)	0.0	0.2	18.9	5.8	.	.
COc1ccc(CC2(CCC(=O)NCc3cnn(C)c3C)CCC(=O)N2)c(F)c1 (stereo not drawn)	5.1*	0.3	-7.1	-1.4	1.1	10.0
CCOCCCNC(=O)C(NC(=O)C1CCC(=O)N1)c1ccccc1 (stereo not drawn)	5.6*	0.0	-11.5	-2.3	0.2	16.1
Cc1cccc(-c2nc(CS(=O)CC(=O)NC(C)C)c(C)o2)c1 (stereo not drawn)	0.8	-0.1	7.1	7.2	.	.
COc1cccc(C(=O)NCc2nnc(SCC(=O)N3N=C(c4cccs4)CC3c3ccc(C)cc3)n2-c2ccccc2)c1 (stereo not drawn)	0.6	-0.1	-12.2	6.7	.	.
O=C(CCC(=O)OCC(=O)c1ccc(Cl)c(Cl)c1)Nc1ccccc1	5.5*	-0.1	-0.7	-0.7	1.0	1.4
COc1ccc(NC(=O)Cn2nnc(-c3ccccc3NC(=O)c3cccs3)n2)cc1	0.2	-0.1	5.3	-10.2	.	.
O=C(COC(=O)c1cc(=O)c2ccccc2o1)NCc1ccccc1	-0.6	-0.1	3.5	0.4	.	.
Brc1cccc(Nc2nc(-c3ccccn3)cs2)c1	22.2*	-0.4	0.7	-14.4	0.3	-12.5
CCNc1nc(Nc2ccccc2)c2cnn(C)c2n1	0.4	-0.2	4.2	2.9	.	.
CC(=O)Nc1ccc(N(C)S(C)(=O)=O)cc1	9.3*	-0.1	-6.4	-1.6	-0.4	-5.9
COc1cc(/C=C2/C(=O)NC(=O)N(c3ccc(Cl)cc3)C2=O)cc(OC)c1O	16.3*	0.1	12.4	3.7	0.0	12.3
SMILES	GPR151 activ	FBW7 act	MITF primary	TEAD-YAP inh	GPR151 confirm	GPR119 counter
O=C(CSCC(=O)Nc1ccc2nc(SCC(=O)Nc3ccccc3)sc2c1)Nc1ccc2ccccc2c1	-0.9	-0.1	10.7	0.4	.	.
COc1nc(Nc2cccc(C)c2)nc(N2CCCCC2)n1	0.0	0.0	13.9	-7.2	.	.
Cc1cc(/C=C2\SC(=Nc3ccccc3)N(C3CCCCC3)C2=O)c(C)n1-c1ccc(Br)cc1	0.5	0.1	10.2	-9.8	.	.
CCOc1ccc(CC(=O)NCCc2c(C)[nH]c3c(C)ccc(F)c23)cc1OCC	6.5*	-0.1	2.1	-3.3	-0.8	-11.8
CN(CCc1ccccn1)Cc1cc2c(cc1[N+](=O)[O-])OCO2	0.9	-0.1	8.0	-8.8	.	.
CC(=O)c1ccc2c(c1)C1C=CCC1C(c1ccccc1F)N2 (stereo not drawn)	1.9	0.2	11.3	-5.4	.	.
CCCCOCC(O)Cn1c2ccccc2c2ccccc21 (stereo not drawn)	-2.1	-0.5	6.2	-5.6	.	.
O=C(Cc1cccs1)Nc1nnc(SCc2ccccc2)s1	5.1*	0.1	-3.3	-5.3	1.5	-0.1
O=C(NCc1cccs1)Nc1ccccc1Cl	6.2*	0.1	24.7	-23.7	0.1	0.6
COc1ccccc1C(=O)Nc1ccc(-c2nc3c(ccc4ccccc43)o2)cc1	-0.7	0.1	13.7	-13.2	.	.
O=C(Nc1ccc(-c2cn[nH]c2)cc1)OCCc1ccccc1	5.0*	-0.1	2.1	-27.9	0.6	8.5
O=C(NCCn1ccc2ccccc21)c1ccc(-n2cc(NC(=O)c3ccoc3)cn2)cc1	-0.4	-0.2	7.7	-7.6	.	.
NS(=O)(=O)c1ccc(NC(=S)NCCN2CCCCC2)cc1	6.3*	0.2	7.5	1.4	-0.6	1.1
CCOC(=O)C1=C(C)OC(N)=C(C#N)C1c1ccc(OC)c(OCC)c1 (stereo not drawn)	5.2*	0.0	-21.8	0.6	0.1	9.8
N#C/C(=C/c1ccc(N2CCOCC2)c([N+](=O)[O-])c1)c1nc2ccccc2[nH]1	5.2*	-0.1	-25.3	-18.9	-1.6	-6.1
COc1cccc(CN2CCN(Cc3ccccc3O)CC2CCO)c1 (stereo not drawn)	8.1*	0.0	-6.3	-7.4	-0.2	-0.9
O=S(=O)(N/N=C/c1ccccc1)c1cc(Cl)ccc1Cl	0.1	0.1	-3.4	-6.1	.	.
O=C(NCCCc1ccncc1)C1CC12CCN(C(=O)c1cc(-c3ccccc3)no1)CC2 (stereo not drawn)	6.1*	0.8	17.2	5.7	1.4	4.7
COc1cc(C2C(C(=O)OC(C)(C)C)=C(C)NC3=C2C(=O)CC(C)(C)C3)ccc1O (stereo not drawn)	5.4*	0.0	1.0	4.5	0.5	-2.5
CCOC(=O)C1=CN(c2ccc(OCC)cc2)C=C(C(=O)OCC)C1c1cccs1	-1.0	-0.1	-9.9	7.5	.	.
COc1cccc(CNC(=O)c2cc3ccc(-c4cn[nH]c4)cc3n2CCCO)c1	5.5*	0.0	5.4	-6.8	0.2	7.7
Cc1cc(C)cc(N(CC(=O)NCc2ccncc2)S(C)(=O)=O)c1	-0.8	0.1	-160.2	-0.5	.	.
CC(=O)Cn1c(=O)c2c(nc3n(-c4ccccc4)c(C)c(C)n23)n(C)c1=O	11.1*	-0.1	11.4	7.8	0.0	4.4
